The panel holds about 79,000 compounds, 15% with a hit somewhere; the sample as a whole holds those more often. The source made the active and inactive calls. Rule as the data show it: active = growth inhibition above about 70%; inactive = the rest.
Columns and labels:
[1] = NCI Yeast Anticancer Drug Screen. Data for the rad52 strain (AID 147);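 also: 0% = growth of vehicle-treated control cultures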; conditions: S. cerevisiae rad52 mutant growth inhibition, hits give high values
How it was run: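 Genetically altered yeast (DNA damage repair defect) treated with compound; inhibition calculated relative to vehicle.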

[2] = NCI Yeast Anticancer Drug Screen. Data for the wt1 strain (AID 149);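 also: 0% = growth of vehicle-treated wt1 cultures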; conditions: S. cerevisiae wt1 strain (SPY 50644) growth inhibition, hits give high values
How it was run: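 Yeast wt1 strain exposed to compounds; growth inhibition measured relative to vehicle-treated controls.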

[3] = NCI Yeast Anticancer Drug Screen. Data for the rad50EPP+ strain (AID 151);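 also: 0% = growth of vehicle-treated control cultures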; conditions: S. cerevisiae rad50 mutant strain, hits give high values
How it was run: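 Strain rad50EPP+; compound exposure; % growth inhibition vs vehicle.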

[4] = NCI Yeast Anticancer Drug Screen. Data for the mgt1 strain (AID 153); conditions: S. cerevisiae mgt1 mutant growth inhibition, hits give high values
How it was run: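 Read-out: yeast growth inhibition vs vehicle control. Strain mgt1, drawn from a panel altered in DNA damage repair or cell cycle control.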

[5] = NCI Yeast Anticancer Drug Screen. Data for the rad50 strain (AID 155);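 also: 0% = growth of vehicle-only cultures of the same strain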; conditions: S. cerevisiae rad50 strain growth inhibition, hits give high values
How it was run: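 Yeast carrying a defined DNA repair defect were exposed to test compounds, and growth was compared with vehicle-treated controls to give percent inhibition.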

[6] = NCI Yeast Anticancer Drug Screen. Data for the mec2-1 strain (AID 157); conditions: S. cerevisiae mec2-1 strain, hits give high values
How it was run: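 Cells of the genetically defined mec2-1 yeast strain are incubated with test compound. Inhibition of growth is calculated against vehicle-treated controls.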

[7] = NCI Yeast Anticancer Drug Screen. Data for the rad14 strain (AID 159);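 also: 0% = growth of vehicle-treated control cultures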; conditions: S. cerevisiae rad14 strain growth inhibition, hits give high values
How it was run: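 Yeast cells carrying a defined DNA-repair defect were exposed to compounds, and growth inhibition was calculated relative to vehicle-treated control cultures.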

[8] = NCI Yeast Anticancer Drug Screen. Data for the sgs1 mgt1 strain (AID 161);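 also: 0% = growth of cultures given vehicle only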; conditions: S. cerevisiae sgs1 mgt1 strain, hits give high values
How it was run: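 Test agents were incubated with a DNA-repair-mutant yeast strain. Growth was then read and compared against vehicle-treated controls.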

[9] = NCI Yeast Anticancer Drug Screen. Data for the CLN2oe strain (AID 163);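 also: 0% = growth of vehicle-only control cultures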; conditions: S. cerevisiae CLN2oe strain, hits give high values
How it was run: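 Strain altered in cell-cycle control, incubated with compound; growth compared to solvent-treated controls.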

[10] = NCI Yeast Anticancer Drug Screen. Data for the cln2 rad14 strain (AID 165);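 also: 0% = growth equal to vehicle treated cultures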; conditions: S. cerevisiae cln2 rad14 strain, hits give high values
How it was run: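 The screen exposed genetically defined yeast (cln2 rad14) to test compounds and scored growth inhibition relative to vehicle-treated controls.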

[11] = NCI Yeast Anticancer Drug Screen. Data for the bub3 strain (AID 167); conditions: S. cerevisiae bub3 mutant strain, hits give high values
How it was run: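 Compounds were applied to a genetically altered yeast strain carrying a cell-cycle control defect. Growth inhibition was scored against vehicle-treated controls.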

[12] = NCI Yeast Anticancer Drug Screen. Data for the wt2 strain (AID 169);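 also: 0% = growth of vehicle-treated yeast cultures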; conditions: S. cerevisiae wt2 strain growth inhibition, hits give high values
How it was run: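 Steps: yeast strain treated with compound; growth recorded; inhibition calculated relative to cultures given vehicle alone.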

[13] = NCI Yeast Anticancer Drug Screen. Data for the mlh1 strain (AID 171);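 also: 0% = growth of vehicle-treated control cultures of the same strain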; conditions: S. cerevisiae mlh1 strain growth inhibition, hits give high values
How it was run: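 Yeast screen: mutant strain plus compound, growth scored against vehicle control wells.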

[14] = NCI Yeast Anticancer Drug Screen. Data for the sgs1 strain (AID 173);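 also: 0% = growth of vehicle-only control cultures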; conditions: S. cerevisiae sgs1 mutant, hits give high values
How it was run: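 Inhibition of yeast growth served as the measure. The mutant strain was treated with each compound, and growth was normalised to cultures receiving vehicle alone.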

[15] = NCI Yeast Anticancer Drug Screen. Data for the mlh1 rad18 strain (AID 175); conditions: S. cerevisiae mlh1 rad18 strain growth inhibition, hits give high values
How it was run: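 Compound-treated yeast growth, normalised to vehicle controls. Strain bears defined DNA repair mutations.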

[16] = NCI Yeast Anticancer Drug Screen. Data for the rad18 strain (AID 177); conditions: S. cerevisiae rad18 mutant growth inhibition, hits give high values
How it was run: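 Inhibition values reflect reduced yeast growth compared with vehicle-treated controls, using a strain engineered with a DNA damage repair defect.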

[17] = at 5.0 µM (retest, dose inferred, filed as 0.5)
[18] = at 50.0 µM (retest, dose inferred, filed as 5.0)

Measured: growth inhibition

CCCCCCCCCCCCCCCCOP(=O)(O)OCC(N)C(=O)O (stereo unspecified)
inactive: [1]; at 1.2 µM -2% | [1]; at 3.7 µM 5% | [1]; at 11.0 µM 54% | [2]; at 1.2 µM -19% | [2]; at 3.7 µM -22% | [2]; at 11.0 µM 39% | [3]; at 1.2 µM -17% | [3]; at 3.7 µM -4% | [4]; at 1.2 µM -1% | [4]; at 3.7 µM 5% | [4]; at 11.0 µM 52% | [5]; at 1.2 µM -20% | [5]; at 3.7 µM -6% | [5]; [17] -25% | [5]; at 11.0 µM 42% | [6]; at 1.2 µM 6% | [6]; at 3.7 µM 3% | [6]; [17] 12% | [6]; at 11.0 µM 50% | [7]; at 1.2 µM 4% | [7]; at 3.7 µM -4% | [7]; at 11.0 µM 59% | [8]; [17] -13% | [9]; at 1.2 µM 6% | [9]; at 3.7 µM -10% | [9]; at 11.0 µM -3% | [10]; [17] 6% | [11]; at 1.2 µM -13% | [11]; at 3.7 µM -29% | [11]; [17] -14% | [11]; at 11.0 µM 34% | [12]; at 1.2 µM -17% | [12]; at 3.7 µM -22% | [12]; at 11.0 µM -22% | [12]; at 33.0 µM -22% | [12]; at 100.0 µM 48% | [13]; at 1.2 µM -23% | [13]; at 3.7 µM -11% | [13]; at 11.0 µM 53% | [14]; at 1.2 µM 14% | [14]; at 3.7 µM 1% | [14]; at 11.0 µM 51% | [15]; [17] -26% | [16]; at 1.2 µM -25% | [16]; at 3.7 µM -11% | [16]; at 11.0 µM 40%
active: [1]; at 33.0 µM 98% | [1]; at 100.0 µM 98% | [2]; at 33.0 µM 98% | [2]; at 100.0 µM 97% | [3]; at 11.0 µM 80% | [3]; at 33.0 µM 98% | [3]; at 100.0 µM 98% | [4]; at 33.0 µM 97% | [4]; at 100.0 µM 97% | [5]; at 33.0 µM 97% | [5]; [18] 98% | [5]; at 50.0 µM 98.4% | [5]; at 100.0 µM 97% | [6]; at 33.0 µM 98% | [6]; [18] 99% | [6]; at 50.0 µM 98.2% | [6]; at 100.0 µM 97% | [7]; at 33.0 µM 98% | [7]; at 100.0 µM 97% | [8]; [18] 99% | [8]; at 50.0 µM 98.8% | [9]; at 33.0 µM 94% | [9]; at 100.0 µM 97% | [10]; [18] 99% | [10]; at 50.0 µM 98% | [11]; at 33.0 µM 98% | [11]; [18] 99% | [11]; at 50.0 µM 98.8% | [11]; at 100.0 µM 98% | [13]; at 33.0 µM 97% | [13]; at 100.0 µM 97% | [14]; at 33.0 µM 98% | [14]; at 100.0 µM 98% | [15]; [18] 99% | [15]; at 50.0 µM 98.2% | [16]; at 33.0 µM 97% | [16]; at 100.0 µM 97%

CCCCOCn1c(=O)[nH]c(=O)c2cc(Br)ccc21
inactive: [1]; at 1.2 µM -35% | [1]; at 3.7 µM -45% | [1]; at 11.0 µM -30% | [1]; at 33.0 µM -6% | [1]; at 100.0 µM -10% | [2]; at 1.2 µM -37% | [2]; at 3.7 µM -18% | [2]; at 11.0 µM -58% | [2]; at 33.0 µM -44% | [2]; at 100.0 µM -39% | [3]; at 1.2 µM -59% | [3]; at 3.7 µM -71% | [3]; at 11.0 µM -50% | [3]; at 33.0 µM -61% | [3]; at 100.0 µM -92% | [4]; at 1.2 µM -52% | [4]; at 3.7 µM -36% | [4]; at 11.0 µM -47% | [4]; at 33.0 µM -32% | [4]; at 100.0 µM -32% | [5]; at 1.2 µM -35% | [5]; at 3.7 µM -26% | [5]; [17] 21% | [5]; at 11.0 µM -10% | [5]; at 33.0 µM -24% | [5]; [18] 22% | [5]; at 50.0 µM 18.7% | [5]; at 100.0 µM -15% | [6]; at 1.2 µM -1% | [6]; at 3.7 µM 6% | [6]; [17] 14% | [6]; at 11.0 µM 2% | [6]; at 33.0 µM 11% | [6]; [18] 11% | [6]; at 50.0 µM 4.05% | [6]; at 100.0 µM -5% | [7]; at 1.2 µM -22% | [7]; at 3.7 µM -50% | [7]; at 11.0 µM -39% | [7]; at 33.0 µM -35% | [7]; at 100.0 µM -42% | [8]; [17] 59% | [9]; at 1.2 µM -20% | [9]; at 3.7 µM -11% | [9]; at 11.0 µM -38% | [9]; at 33.0 µM -21% | [9]; at 100.0 µM -29% | [10]; [17] 32% | [10]; at 50.0 µM 17.8% | [11]; at 1.2 µM -46% | [11]; at 3.7 µM -36% | [11]; [17] 23% | [11]; at 11.0 µM -35% | [11]; at 33.0 µM -39% | [11]; at 100.0 µM -33% | [12]; at 1.2 µM -21% | [12]; at 3.7 µM -20% | [12]; at 11.0 µM -21% | [12]; at 33.0 µM -19% | [12]; at 100.0 µM 0% | [13]; at 1.2 µM -48% | [13]; at 3.7 µM -48% | [13]; at 11.0 µM -41% | [13]; at 33.0 µM -41% | [13]; at 100.0 µM -62% | [14]; at 1.2 µM -18% | [14]; at 3.7 µM -7% | [14]; at 11.0 µM -16% | [14]; at 33.0 µM -18% | [14]; at 100.0 µM -8% | [15]; [17] 28% | [15]; [18] 32% | [15]; at 50.0 µM 26.9% | [16]; at 1.2 µM -19% | [16]; at 3.7 µM -5% | [16]; at 11.0 µM -1% | [16]; at 33.0 µM 9% | [16]; at 100.0 µM 38%
active: [8]; [18] 91% | [8]; at 50.0 µM 90.2% | [10]; [18] 86% | [11]; [18] 92% | [11]; at 50.0 µM 82.2%

Reference: PubChem BioAssay (NCI)
